Laboratory results taken from PubChem BioAssay (Tox21).
“And” between values parts separate entries of the source, which are not always exact repeats. Equal entries are not always repeated. Records with an inconclusive call do not appear. The source holds several records for some structures; these can differ, active in one and inactive in another. The source made the active and inactive calls. Calls come from the whole dose curve; as a rule, active = well fitted activation curve with a large enough effect in the repeat runs; inconclusive = weak or mixed curves; inactive = no such curve, though single readings can be large or run the other way.

Each compound was assayed against Nuclear receptor subfamily 1 group I member 2 (Homo sapiens) (UniProt O75469) (assay: Human pregnane X receptor (PXR) small molecule agonists, qHTS assay (AID 1346982; note: nearly all actives have a fitted effect of over 35% in size)). Conditions: PXR-Luc HepG2, CYP3A4 luciferase reporter, 24 h; series mostly up to 92.4 µM; activation: at the top concentration.
Source text: National Center for Advancing Translational Sciences [NCATS]
NIH Chemical Genomics Center [NCGC]
U.S. Environmental Protection Agency [EPA]
National Institutes of Environmental Health Sciences [NIEHS]
National Toxicology Program [NTP]
The human pregnane X receptor (hPXR) regulates the expression of several drug metabolizing enzymes and induction of these proteins is a major mechanism for developing drug resistance in cancer. One such key enzyme catalyzing the drug metabolism is cytochrome P450 3A4 (CYP3A4). Changes in CYP3A4 expression affect drug metabolism, thereby reducing the therapeutic efficacy and altering toxicological response to a drug and which finally causes adverse drug interaction. To screen Tox21 libraries for compounds that activate hPXR-mediated CYP3A4 gene expression, PXR-Luc HepG2 cells were used.
PXR-Luc HepG2 cells were dispensed at 2,000 per well in 5uL of assay medium containing 5% charcoal-stripped FBS into white solid bottom 1536-well plates (Corning Life Sciences, Corning, NY) using a Multidrop Combi (Thermo Scientific, Waltham, MA) dispenser. The assay plates were incubated at 37 C and 5% CO2 for 5hr, and then 23nL of compounds dissolved in DMSO and positive control were transferred using a Pintool station (Wako, San Diego, CA). The assay plates were incubated at 37C and 5% CO2 for 24hr. For luciferase read, 4uL of ONE-Glo reagent (Promega Corporation, Madison, WI) was added to each well of the assay plates using Flying Reagent Dispenser (FRD, Aurora Discovery, San Diego, CA) and incubated the assay plates at room temperature for 30min. The luminescence signal was quantified using a ViewLux plate reader (Perkin Elmer, Shelton, CT).
% is set by controls: 0 for no effect and ±100 for the full control effect; potency is the fitted concentration of half-maximal effect.

Nuclear receptor subfamily 1 group I member 2 (Homo sapiens), sequence (O75469 whole entry, looked up): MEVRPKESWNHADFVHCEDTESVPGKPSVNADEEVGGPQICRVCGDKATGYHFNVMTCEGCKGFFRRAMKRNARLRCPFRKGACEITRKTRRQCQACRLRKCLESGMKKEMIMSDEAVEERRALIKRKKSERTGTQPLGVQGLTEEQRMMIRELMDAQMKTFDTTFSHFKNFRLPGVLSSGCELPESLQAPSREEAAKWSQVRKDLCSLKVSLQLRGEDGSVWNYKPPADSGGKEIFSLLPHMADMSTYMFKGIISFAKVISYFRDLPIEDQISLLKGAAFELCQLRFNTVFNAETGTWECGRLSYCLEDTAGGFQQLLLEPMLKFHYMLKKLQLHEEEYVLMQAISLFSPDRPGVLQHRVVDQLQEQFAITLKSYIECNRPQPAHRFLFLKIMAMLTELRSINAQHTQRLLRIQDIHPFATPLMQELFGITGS

| Compound | Potency | activation |
| --- | --- | --- |
| CCOP(=O)(Sc1ccccc1)Sc1ccccc1 | 34.4 µM (active) | – |
| CN1[C@@H]2CC[C@H]1CC(O)C2 (stereo not given in full) | – | 1.37% (inactive) |
| Nc1nc(N)nc(Cl)n1 | – | -5.2% (inactive) |
| CN(C)C(=S)SSC(=S)N(C)C | – | -37.4% (inactive) |
| O=C(N[C@@H]1N=C(c2ccccc2F)c2cccc3c2N(CC3)C1=O)c1cc2ccccc2[nH]1 | 10.6 µM (active) | – |
| O=S1OCC2C(CO1)C1(Cl)C(Cl)=C(Cl)C2(Cl)C1(Cl)Cl (stereo not given) | 24.4 µM (active) and inactive | – |
| Cc1ccccc1OP(=O)(Oc1ccccc1C)Oc1ccccc1C | 27.4 µM (active) | – |
| O=C(Cl)c1ccccc1F | – | 19% (inactive) |
| CC(Cc1ccc(OCC(=O)O)cc1)NCC(O)c1csc(C(F)(F)F)n1 (stereo not given) | – | -6.98% (inactive) |
| [Cl][Hg][c]1ccccc1 | – | -27.4% (inactive) |
| O=C1C(Cl)=C(Cl)C(=O)C(Cl)=C1Cl | 60.9 µM (active) and 61.1 µM (active) | – |
| COC(=O)N(OC)c1ccccc1COc1ccn(-c2ccc(Cl)cc2)n1 | 68.6 µM (active) | – |
| N#Cc1c[nH]cc1-c1cccc2c1OC(F)(F)O2 | 27.3 µM (active) | – |
| N#CCCl | – | 12.8% (inactive) |
| CCOC(=O)Cc1ccccc1 | – | 3.08% (inactive) |
| CCCCC(CC)COC(=O)OOC(C)(C)C (stereo not given) | – | 3.93% (inactive) |
| N#Cc1sc2c(=O)c3ccccc3c(=O)c=2sc1C#N | 2.73 µM (active) | – |
| N#CC(C#N)=NNc1cccc(Cl)c1 | – | -21.3% (inactive) |
| CCNS(=O)(=O)C(F)(F)C(F)(F)C(F)(F)C(F)(F)C(F)(F)C(F)(F)C(F)(F)C(F)(F)F | – | 3.98% (inactive) |
| Cc1cc(C2CC2)nc(Nc2ccccc2)n1 | 54.5 µM (active) | – |

| Compound | Potency | activation |
| --- | --- | --- |
| COC(=O)c1ccccc1S(=O)(=O)NC(=O)Nc1nc(C)nc(OC)n1 | – | 0.0962% (inactive) |
| CC(C)C(Nc1ccc(C(F)(F)F)cc1Cl)C(=O)OC(C#N)c1cccc(Oc2ccccc2)c1 (stereo not given) | 13.8 µM (active) | – |
| Cc1cc2c3c(c1)C(c1ccccc1)=N[C@@H](NC(=O)c1ccncc1)C(=O)N3CC2 | 13.7 µM (active) | – |
| c1ccc(Nc2ccc(Nc3ccccc3)cc2)cc1 | 24.2 µM (active) | – |
| CCCCON=O | – | 5.82% (inactive) |
| CN=C=O | – | 9.73% (inactive) |
| Cc1c([N+](=O)[O-])cc2c(c1[N+](=O)[O-])C(C)(C)CC2(C)C | 54.5 µM (active) | – |
| CC(O)C(=O)[O][Hg][c]1ccccc1 (stereo not given) | – | -24.1% (inactive) |
| CCCC[N+]1(C)CCCC1 (tested in a mixture with another compound) | 69.4 µM (active) | – |
| C=CC(=O)[O][Sn]([CH2]CCC)([CH2]CCC)[CH2]CCC | 0.172 µM (active) | – |
| CCC1COC(Cn2cncn2)(c2ccc(Cl)cc2Cl)O1 (stereo not given) | 19.3 µM (active) | – |
| Cc1cnc2c(C(=O)O)c(Cl)ccc2c1 | – | 6.93% (inactive) |
| COP(=O)(OC)O/C(=C\Cl)c1cc(Cl)c(Cl)cc1Cl | 54.5 µM (active) | – |
| CC(C)=CC1C(C(=O)OC(C#N)c2cccc(Oc3ccccc3)c2)C1(C)C (stereo not given) | 17.2 µM (active) | – |
| CN1C(=O)[C@@H](NC(=O)c2cc3ccccc3[nH]2)N=C(c2ccccc2)c2ccccc21 | – | 2.44% [at 42.5 µM] (inactive) |
| O=S(=O)(NS(=O)(=O)C(F)(F)F)C(F)(F)F | 60.9 µM (active) | – |
| CN1CCc2cc(Cl)c(O)cc2[C@H]2c3ccccc3CC[C@@H]21 | – | 32.4% [at 42.5 µM] (inactive) |
| CCCN | – | -0.453% (inactive) |
| Clc1cc(Cl)c(-c2cc(Cl)c(Cl)cc2Cl)cc1Cl | – | 1.42% [at 42.5 µM] (inactive) |
| CC1CCCC1 | – | 5.51% (inactive) |
